From PubChem BioAssay (NCI)
The panel holds about 79,000 compounds, 15% with a hit somewhere; the sample as a whole holds those more often. Activity calls are given as the source filed them. Cut-off read from the data, not from the text of the source: active = growth inhibition above about 70%; inactive = the rest.

How the values were obtained:
[1] = NCI Yeast Anticancer Drug Screen. Data for the rad50 strain (AID 155);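 note: 0% = growth of vehicle-only cultures of the same strain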; conditions: S. cerevisiae rad50 strain growth inhibition; at 50.0 µM; stronger effect = higher value
How it was run: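 Vehicle-treated cultures provide the reference for the growth inhibition reported for compound-exposed, repair-deficient yeast.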

[2] = NCI Yeast Anticancer Drug Screen. Data for the mec2-1 strain (AID 157); conditions: S. cerevisiae mec2-1 strain, at 50.0 µM, stronger effect = higher value
How it was run: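 Growth inhibition is read against vehicle-treated controls after compound exposure of the mec2-1 yeast strain, which is defective in DNA damage repair or cell cycle control.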

[3] = NCI Yeast Anticancer Drug Screen. Data for the sgs1 mgt1 strain (AID 161);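 note: 0% = growth of cultures given vehicle only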; conditions: S. cerevisiae sgs1 mgt1 strain, at 50.0 µM, stronger effect = higher value
How it was run: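 This yeast growth screen uses a strain with defined DNA-repair lesions; compound-treated growth is compared with vehicle-treated growth.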

[4] = NCI Yeast Anticancer Drug Screen. Data for the cln2 rad14 strain (AID 165);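 note: 0% = growth equal to vehicle treated cultures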; conditions: S. cerevisiae cln2 rad14 strain, at 50.0 µM, stronger effect = higher value
How it was run: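 Growth inhibition, relative to vehicle-treated controls, is the read-out. The test organism is a yeast strain with defined genetic alterations, cln2 rad14.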

[5] = NCI Yeast Anticancer Drug Screen. Data for the bub3 strain (AID 167); conditions: S. cerevisiae bub3 mutant strain, at 50.0 µM, stronger effect = higher value
How it was run: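 Mutant yeast screening strain plus compound; vehicle-treated cultures serve as the 0% inhibition reference.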

[6] = NCI Yeast Anticancer Drug Screen. Data for the mlh1 rad18 strain (AID 175); conditions: S. cerevisiae mlh1 rad18 strain growth inhibition; at 50.0 µM; stronger effect = higher value
How it was run: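 Cells of a genetically altered yeast strain, deficient in DNA damage repair, were treated with compound. Their growth was then compared with that of vehicle-treated cultures to give inhibition.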

Measured: growth inhibition

CSc1cc(Cl)c(C)cc1S(=O)(=O)NC(=O)NNc1ccccn1
inactive: [1] -4.3% | [2] -1.6% | [3] 8.15% | [4] -2.05% | [5] -1.5% | [6] 21%

NC(=N\C1=NCCN1)/C(N)=N/C1=NCCN1
inactive: [1] -13.4% | [2] 5.35% | [3] -1.35% | [4] -29.5% | [5] -2.3% | [6] -13.2%

O=[N+]([O-])c1ccc(I)c(I)c1
inactive: [1] -20.8% | [2] -3.8% | [3] 0.1% | [4] -43.2% | [5] -0.45% | [6] 7.85%

O=C(O)C1CCCCN1O (stereo not given)
inactive: [1] -7.85% | [2] -2.15% | [3] -15.9% | [4] 5.75% | [5] 10.9% | [6] -6.15%

COc1ccc(C2CC(=O)N(c3ncccc3C)C(=O)C2)cc1
inactive: [1] -1% | [2] 6.9% | [3] -1.05% | [4] -21.1% | [5] -18.8% | [6] 3.65%

O=c1c(SCc2ccc(Cl)cc2)c(N2CCCCC2)cnn1-c1ccccc1
inactive: [1] 20.5% | [2] 19.4% | [3] 10.8% | [4] 34% | [5] 9.3% | [6] 15.1%

CC(=O)Nc1ccc2oc(=O)[nH]c(=O)c2c1
inactive: [1] 10.8% | [2] -15.1% | [3] 6.3% | [4] 9.9% | [5] -18.6% | [6] -0.55%

O=C(O)c1cscc1-c1ccccc1
inactive: [1] 2.5% | [2] -0.05% | [3] -6.9% | [4] -19.9% | [5] -12.1% | [6] 3.6%

CC(O)C1OC(O)C2OC(C)(C)OC12 (stereo not given)
inactive: [1] 20.1% | [2] 17.4% | [3] 16.4% | [4] -4.35% | [5] 14.6% | [6] 7.9%

CCOC(=O)CC1CCC(CCCCC2CCC(CC(=O)OCC)CC2)CC1 (stereo not given)
active: [1] 76% | [3] 80%
inactive: [2] 44.5% | [4] 57.4% | [5] 22.2% | [6] 45.2%

OCCOc1ccc2ccccc2c1-c1c(OCCO)ccc2ccccc12
active: [1] 98.5% | [2] 95.7% | [3] 98.5% | [4] 97.7% | [5] 98.9% | [6] 98.6%

Cc1ccc(C)c(NC(=O)CC/C(=N\NC(=O)c2c(O)ccc3ccccc23)C(C)C(=O)c2ccc(O)cc2)c1 (stereo not given)
inactive: [1] 10.2% | [2] 36.5% | [3] -5.55% | [4] 12.6% | [5] 16.1% | [6] 20.8%

CSc1ccc(N=Cc2ccccc2O)cc1
inactive: [1] 11.2% | [2] -40% | [3] 22.2% | [4] 15.1% | [5] 8.85% | [6] 19.4%

Oc1ccc(Br)cc1/C=N\NC(=S)Nc1ccc2cn[nH]c2c1
inactive: [1] 47.1% | [2] 23.9% | [3] 47.8% | [4] 24.9% | [5] 2.1% | [6] 40.4%

O=[N+]([O-])c1cc(C(F)(F)F)ccc1Cl
inactive: [1] -11.2% | [2] 10.3% | [3] -5.85% | [4] 31.3% | [5] -12.9% | [6] -27.8%

C[Si](C)(CNCCN)O[Si](C)(C)CNCCN
inactive: [1] 6.3% | [2] -18.8% | [3] -3.3% | [4] 13.1% | [5] 5.9% | [6] 13.3%

CC1=NCC(=O)N1
inactive: [1] -10.2% | [2] 1.5% | [3] -1.1% | [4] -11.8% | [5] -6.1% | [6] -4%

CCSCCNC(=O)NS(=O)(=O)c1ccc(C)cc1
inactive: [1] 4.85% | [2] -0.75% | [3] -6.45% | [4] 1.55% | [5] -11.4% | [6] 14%

CC(=O)NC(N)=O
inactive: [1] 3.9% | [2] 2.2% | [3] 28.4% | [4] -30.9% | [5] -1.9% | [6] 1.6%

CCc1c(O)c2c([nH]c1=O)SC(C)(C)CC2=NCC(C)C
inactive: [1] -23.8% | [2] -33.5% | [3] -16.9% | [4] -2.45% | [5] -43.6% | [6] 9.15%

Cn1c(=O)c2cc(O)cnc2n(C)c1=O
inactive: [1] 4.8% | [2] -5.8% | [3] 0.3% | [4] -14.7% | [5] -7.35% | [6] -3%

O=C1C2=C(Nc3cc([N+](=O)[O-])ccc3N2)OC1c1ccc2c(c1)OCO2 (stereo not given)
inactive: [1] -10.4% | [2] -16.9% | [3] -15.1% | [4] 5.75% | [5] -28.2% | [6] -5.45%

CC(C)=CC1CC(=O)C1(C)Sc1ccccc1 (stereo not given)
inactive: [1] 26.9% | [2] -1.5% | [3] 24.2% | [4] 12.9% | [5] 4.7% | [6] 2.95%

CCOC(=O)c1ccccc1NC
inactive: [1] -8.65% | [2] -7.4% | [3] -12.1% | [4] -4.9% | [5] -23.4% | [6] -26.1%

NC(=O)c1cn[nH]c1N
inactive: [1] 4.05% | [2] 6.2% | [3] 14.2% | [4] -29.6% | [5] -3.4% | [6] 0.55%

COC(=O)c1cc2ccccc2[nH]1
inactive: [1] 4% | [2] 8% | [3] -7.6% | [4] -15.3% | [5] -11.9% | [6] -13.8%

CC1(C)OC(=O)CC2(C)OC12 (stereo not given)
inactive: [1] -8% | [2] -52.3% | [3] -11.2% | [4] -16.4% | [5] -5.9% | [6] -19.2%

Cc1cc(=O)c2ccccc2n1CCCCCCCCCCn1c(C)cc(=O)c2ccccc21
inactive: [1] -12.1% | [2] -0.25% | [3] -17% | [4] -21.9% | [5] -26.6% | [6] 26.4%

O=C(O)CO.[NH2-].[NH2-].[Pt+2]
inactive: [1] -10.1% | [2] -17.8% | [3] -4.85% | [4] -14.9% | [5] -20.2% | [6] -18.2%

CCOC(C#CC(C)=O)OCC
inactive: [1] 31.1% | [2] 31.3% | [3] 22.9% | [4] 6.65% | [5] 46% | [6] 47.9%

CCOC(=O)CC(NC(=O)CC(N)C(=O)O)C(=O)OCC (stereo not given)
inactive: [1] 7.15% | [2] 3% | [3] -2.7% | [4] -1.25% | [5] -0.3% | [6] -3.25%

CCC1SCC(C)(C)NC1=O (stereo not given)
inactive: [1] 4.9% | [2] 13.4% | [3] -3.85% | [4] -39.2% | [5] 28.8% | [6] 1.4%

Cc1cc(=O)oc2c(CNC(CC(C)C)C(=O)O)c(O)ccc12 (stereo not given)
inactive: [1] -51.9% | [2] -32.3% | [3] -46.6% | [4] -16.4% | [5] -24.8% | [6] -63.1%

CC(=O)Oc1ccc(-c2ccccc2)cc1
inactive: [1] 23.3% | [2] 20.8% | [3] 16% | [4] 3.1% | [5] 18% | [6] 26.3%

O=c1cnn(C2OC(CO)C(O)C2O)c(=S)[nH]1 (stereo not given)
inactive: [1] -4.45% | [2] -1.45% | [3] 28.6% | [4] 1.25% | [5] 26.1% | [6] -96.5%

COc1ccc(-c2nc(N3CCCC3)no2)cc1
inactive: [1] -0.85% | [2] -4.65% | [3] 32.1% | [4] 3.85% | [5] 31.1% | [6] -20.9%

CC1=C(C(=O)CC(=O)C(=O)NC2C3CC4CC(C3)CC2C4)Sc2ccccc2N1 (stereo not given)
inactive: [1] -33.5% | [2] -0.15% | [3] -2.6% | [4] 8.8% | [5] -0.6% | [6] -21%

CC(C)N(CCC#N)C(=S)Nc1cccc(C(F)(F)F)c1
inactive: [1] 21.6% | [2] 13.2% | [3] 25.1% | [4] 0.25% | [5] 12.2% | [6] -2.85%

COc1cnnc2ccccc12
inactive: [1] 12.8% | [2] 3.2% | [3] 4.6% | [4] -2.35% | [5] -0.9% | [6] 14.3%

CC(O)(c1ccc(Cl)cc1)c1ccc(Cl)cc1
inactive: [1] -4.05% | [2] -18.9% | [3] 1.2% | [4] -52.6% | [5] -8.75% | [6] -15.8%
